This is a sample that favours compounds with a hit; in the whole collection about 19% have one here.
KB-V1 cytotox: qHTS assay for MDR1-selective chemotherapeutics: Primary screen using the drug-selected MDR subline cells KB-V1; Potency, µM (series often up to 46.1 µM), hits mostly cytotoxic; KB-V1 MDR cells viability, CellTiter-Glo, 72 h; 400,000 tested, 3.4% active; further: nearly all actives have a fitted effect of over 60% in size
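Potencies derive from concentration-effect curves fitted to normalized luminescence (CellTiter-Glo) of KB-V1 cells treated for 72 h at 37 degrees C in phenol-red-free DMEM containing 10% FBS.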
DT40 TDP1 CPT: qHTS for Inhibitors of human tyrosyl-DNA phosphodiesterase 1 (TDP1): qHTS in cells in presence of CPT; chicken DT40 Tdp1-/-;hTDP1 cells + 20 nM CPT, ATP luminescence, 48 h; Potency, µM (series often up to 46.2 µM), without a hit: top-dose activity change, negative = growth inhibition, most hits filed as inhibitors; 420,000 tested, 12% active; further: nearly all actives have a fitted effect of over 55% in size
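Chicken DT40 Tdp1-/- cells stably complemented with human TDP1 were seeded at 400 cells/well in medium containing 20 nM camptothecin, exposed to pin-transferred compounds, and grown at 37 °C for at least 48 hr. Viability was read as ATP luminescence.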
HT1080 IDH1KD tx: qHTS for induction of synthetic lethality in tumor cells producing 2HG: qHTS for the HT-1080-IDH1KD cell line | Potency, µM (titrated, usually from 46.1 µM), for the others: at the top dose activity, negative = toxicity, actives largely listed as cytotoxic | AID 686971, 2013 | 360,000 tested, 2% active | HT-1080 IDH1 knockdown viability, ATP luminescence, 48 h;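 further: 0% = DMSO wells and -100% = cell-free medium wells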
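IDH1KD HT-1080 cells, 750/well, RPMI + 5% FBS; compound pinned after 2 h settling; 48 h, 37 °C; CellTiter-Glo luminescence; % activity normalised to DMSO and no-cell wells; curves fitted, classed by r2 and efficacy.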
KB-3-1 tox: qHTS assay for MDR1-selective chemotherapeutics: Primary screen using the parental adenocarcinoma cell KB-3-1; KB-3-1 viability, CellTiter-Glo ATP luminescence, 72 h; Potency, µM (titrated, usually from 46.1 µM), usual class: cytotoxic; 400,000 tested, 1.4% active; AID 1347075, 2019; further: nearly all actives have a fitted effect of over 60% in size
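72 h, 37 °C compound treatment of KB-3-1 parental cells; CellTiter-Glo added, 10 min, luminescence read. Data corrected against DMSO-only plates and normalized before curve fitting.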
TDP1 cell noCPT: qHTS for Inhibitors of human tyrosyl-DNA phosphodiesterase 1 (TDP1): qHTS in cells in absence of CPT; 420,000 tested, 15% active; DT40 Tdp1-/- hTDP1 cells, no CPT, ATP luminescence, 48 h; AID 686978, 2013; Potency, µM (top dose mostly 46.2 µM), without a hit: at the top dose activity change, negative = growth inhibition, hits mostly inhibitors; further: nearly all actives have a fitted effect of over 55% in size
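Readout: luminescence from CellTiter-Glo after 30 min in the dark at RT. Cells: DT40 Tdp1-/- with stable hTDP1, 400/well. Exposure: compounds alone, ≥48 hr, 37 °C.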
HT1080-NT tox: qHTS for induction of synthetic lethality in tumor cells producing 2HG: qHTS for the HT-1080-NT fibrosarcoma cell line; HT-1080-NT fibrosarcoma viability, CellTiter-Glo ATP luminescence, 48 h; Potency, µM (doses to about 46.1 µM), without a hit: top-dose activity, negative = less viability, hits mostly cytotoxic; 360,000 tested, 1.6% active; AID 686970, 2013;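 further: NT is the 2HG producing partner of a matched IDH1 knockdown line; 0% = DMSO-treated cells and -100% = media-only wells without cells; nearly all actives have a fitted effect of over 55% in size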
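Luminescent CellTiter-Glo readout after 48 hours of compound exposure at 37 degrees C defined viability of HT-1080-NT cells. Activity was normalized to DMSO wells and cell-free media wells; concentration-response curves were fitted and assigned curve classes.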
Starred values were filed as active, the others as inactive; i = inactive; u = inconclusive; x = no result given; ! = not active in a repeat; [ ] = another dose, or the depositor's remark. The call rests on the fitted dose curve; in most records, active means well fitted curve in the direction sought with a large enough effect; inconclusive means small, poorly fitted or top-dose-only effect, or another doubt; inactive means no such curve, though single readings can be large; an effect the other way counts as inactive or inconclusive. Unless noted, on the % scale 0 is the no-effect control and ±100 the full control effect; potency means the concentration at half of the fitted maximal effect.

SMILES	KB-V1 cytotox	DT40 TDP1 CPT	HT1080 IDH1KD tx	KB-3-1 tox	TDP1 cell noCPT	HT1080-NT tox
COC(=O)c1cn(NC(=O)c2cc([N+](=O)[O-])ccc2F)c(=O)c2ccccc12	12µM*	3.3µM*	9.2µM*	u	4.6µM*	u
COc1ccc(-c2cn3c(C)c(C(=O)NC(C)C)sc3n2)cc1	i	-2%	-10%	i	-23%	0%
CN(CCc1ccccc1)C(=O)CCc1nnc(Cc2ccc3c(c2)OCO3)o1	u	2%	6%	i	6%	3%
COc1ccc(N(CC(=O)NC(C)(C)C)C(=O)CCC(=O)Nc2nccs2)c(OC)c1	i	-1%	1%	i	-13%	0%
O=C(N/N=C/c1ccc[nH]1)c1cc(-c2cccs2)nc2ccccc12	u	u	u	u	21µM*	u
O=C1C=C(N2CCCCC2)c2ccccc2C1=O	10µM*	3.7µM*	5.8µM*	12µM*	6.5µM*	6.5µM*
O=C(NCc1ccncc1)C(=O)Nc1nc(C23CC4CC(CC(C4)C2)C3)cs1	i	21µM*	-8%	i	21µM*	0%
Cc1cccc(C(=O)NCC(=O)N2CC=C(c3ccccc3)CC2)c1	i	u	u	u	u	-15%
Cc1ccc(S(=O)(=O)N(C)CCCN(C)c2nc(-c3cccs3)nc3ccccc23)cc1	x	16µM*	-3%	x	11µM*	0%
COc1ccc(C2c3c(ncn(CCN4CCOCC4)c3=N)Oc3ccc4ccccc4c32)cc1OC (centres undefined)	23µM*	u	16µM*!	u	u	u
CCOC(=O)c1ccc(NC(=O)c2nsc3ccccc23)cc1	x	18µM*	x	x	u	x
O=C(/C=C/c1ccc(S(=O)(=O)N2CCOCC2)cc1)Nc1ccc(F)c(F)c1F	21µM*	u	-7%	u	u	-13%
CC(=O)c1cccc(NC(=O)CCS(=O)(=O)c2cc(Br)cc3c2N(C(=O)C2CC2)CC3)c1	i	u	x	i	u	x
Cc1ccc(C)c(N2CCN(C(=O)Cn3c(=O)oc4cc(S(=O)(=O)N5CCCC5)ccc43)CC2)c1	i	16µM*	14%	i	12µM*	13%
COC(=O)c1ccc(-c2csc(NC(=O)c3ccc(S(=O)(=O)N4CCc5ccccc5C4)cc3)n2)cc1	i	7.3µM*	-7%	i	5.8µM*	-2%
CCc1ccc(C2C(C#N)=C(N)C(C#N)(C#N)C3=CCC(C(C)(C)C)CC32)cc1 (centres undefined)	u	u	-25%	u	15µM*	-12%
CCc1ccc(C2CC(=O)c3c([nH]c(C(=O)OCC4CCCCC4)c3C)C2)cc1 (centres undefined)	i	-25%	x	i	u	x
Fc1ccc(Br)cc1C1C=C(c2cccnc2)Nc2ncnn21 (centres undefined)	i	16µM*	-6%	u	16µM*	-7%
O=C(Nc1cccc(Cl)c1)c1ccc2c(=O)n3c(nc2c1)CCCCC3	i	23µM*	-12%	u	u	u
COc1ccc(OC)c(NC(=O)CCNS(=O)(=O)c2ccc3c(c2)CC(C)N3C(C)=O)c1 (centres undefined)	i	-29%	3%	i	-23%	7%
CCOC(=O)C1(C)CCN1C(=O)c1ccc2c(c1)CCO2 (centres undefined)	i	-18%	1%	i	-1%	27%
CCc1ccc(NC(=O)Cn2c(=O)n(-c3cc(OC)c(OC)c(OC)c3)c(=O)c3ccccc32)cc1	i	4%	x	i	9%	x
O=C(Nc1cccc(NC(=O)c2cc([N+](=O)[O-])ccc2Cl)n1)c1cc([N+](=O)[O-])ccc1Cl	15µM*	7.3µM*	12µM*	18µM*	9.2µM*	u
O=C(Nc1ccc(F)cc1)Nc1nnc(COc2ccccc2F)s1	u	15µM*	15µM*	i	16µM*	u
O=C(NCc1ccc(F)cc1)c1cc(C2CCCCN2S(=O)(=O)c2ccccc2)on1 (centres undefined)	i	u	5%	i	u	-1%
SMILES	KB-V1 cytotox	DT40 TDP1 CPT	HT1080 IDH1KD tx	KB-3-1 tox	TDP1 cell noCPT	HT1080-NT tox
Nc1ccccc1C(=O)CC(N)C(=O)O (centres undefined)	x	-3%	x	x	-16%	x
Cc1ccc2c(CC(=O)Nc3ccc(S(=O)(=O)N4CCCCC4C)cc3)coc2c1 (centres undefined)	i	u	x	i	u	x
CC(NS(=O)(=O)c1ccccc1[N+](=O)[O-])c1ccccn1 (centres undefined)	i	2%	x	u	u	x
CC1=C([N+](=O)[O-])C(c2ccc3c(c2)OCO3)N(C)C(=O)N1C (centres undefined)	i	8.2µM*	-3%	i	21µM*	9%
O=C(O)CCC(=O)N1N=C(c2c(-c3ccccc3)c3cc(Cl)ccc3[nH]c2=O)CC1c1ccco1 (centres undefined)	i	5%	9%	i	-4%	12%
CCN(CC)C(=O)c1ccc2c(c1)N(Cc1ccccc1F)C(=O)c1ccccc1S2=O (centres undefined)	i	-22%	x	i	-15%	x
Cc1c(C(=O)N2CCOCC2)oc2c1-c1nn(CC(=O)NCc3cccc(Cl)c3)cc1CC2	x	u	x	x	16µM*	x
Cc1cc(S(=O)(=O)N2CCOCC2)ccc1OCC(=O)Nc1ccc(Br)cc1F	i	9%	-1%	i	1%	16%
CCCCCOc1ccc(NC(=O)Cn2c(-c3nonc3N)nc3ccccc32)cc1	u	u	x	i	-19%	x
O=C(N/N=C/C=N/NC(=O)c1ccco1)c1ccco1	i	-19%	8%	i	0%	16%
Cc1nn(C)c2c1c(C(F)(F)F)cc(=O)n2CC(=O)NCCC(C)C	i	u	x	i	-24%	x
C[C@H]1COC(=O)[C@@H](Cc2ccc(F)cc2)C/C=C\C[C@H](CC(=O)N(CCO)Cc2ccccc2)C(=O)N1	i	21µM*	-4%	i	23µM*	-10%
Nc1nonc1-n1nnc(C(=O)N/N=C/c2ccc(OCc3ccccc3F)cc2)c1CNc1ccccc1	u	-15%	-14%	u	0%	-23%
C[C@@H]1CCCCO[C@H](CN(C)C(=O)Nc2ccc3c(c2)OCO3)[C@H](C)CN([C@@H](C)CO)C(=O)c2cc(NS(=O)(=O)c3ccc(Cl)cc3)ccc2O1	i	16µM*	-22%	i	16µM*	-16%
CC(=O)N(C)c1ccc(N=Nc2ccc3ncccc3c2)cc1	u	u	-24%	i	15µM*	-26%
